Bioassay records (PubChem)
TbREL1 primary – TbREL1 inhibition, primary screen | P86926 | AID 1117264 | TbREL1 RNA ligation, FRET fluorescence | inhibition, % at 9.66 µM | 89,000 tested, 0.49% active;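 active = inhibition above the mean inhibition across all screened compounds plus 3 SD, cut at about 11% in these data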;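 note: 0% = plate median of test wells and 100% = NSC42067 control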
Target sequence (P86926 whole entry, looked up): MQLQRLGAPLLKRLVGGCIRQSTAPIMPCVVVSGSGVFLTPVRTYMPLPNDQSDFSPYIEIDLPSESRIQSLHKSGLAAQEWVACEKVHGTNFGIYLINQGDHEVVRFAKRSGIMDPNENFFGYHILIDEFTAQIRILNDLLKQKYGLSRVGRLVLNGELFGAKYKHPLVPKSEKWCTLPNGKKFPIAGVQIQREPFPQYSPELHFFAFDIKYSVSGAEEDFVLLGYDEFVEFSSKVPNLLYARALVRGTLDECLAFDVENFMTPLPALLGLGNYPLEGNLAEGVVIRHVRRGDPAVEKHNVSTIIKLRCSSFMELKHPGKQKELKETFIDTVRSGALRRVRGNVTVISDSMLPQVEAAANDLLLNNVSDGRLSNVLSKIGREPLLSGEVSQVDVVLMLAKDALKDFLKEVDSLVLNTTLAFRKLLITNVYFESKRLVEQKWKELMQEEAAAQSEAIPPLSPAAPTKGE
TbREL1 conf – TbREL1 inhibition, confirmation. shares compounds with TbREL1 primary. TbREL1 RNA ligation, FRET fluorescence. inhibition, % at 9.66 µM. 390 tested, 37% active. AID 1117282;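 active = mean inhibition across replicates above a set limit taken from the earlier primary screen, cut at about 11% in these data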;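 note: 0% = REL1 with substrate and DMSO and 100% = REL1 plus control inhibitor NSC42067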
* marks the source's active call; other numbers are inactive results. The entries come from a sample that favours hits as a whole.

SMILES | TbREL1 primary | others
O=C(NCC(c1ccccc1)c1ccccc1)[C@H](Cc1ccccc1)NC1(C(=O)NC2CCCCC2)CCCCCC1 | 12* | TbREL1 conf=0
COC(=O)C1=C(C)N(Cc2ccc(Cl)cc2)C(=S)NC1c1ccc(F)cc1 (centres undefined) | -5
Cc1onc(-c2c(F)cccc2Cl)c1C(=O)Nc1cc(S(=O)(=O)N2CCCCC2)ccc1O | 22* | TbREL1 conf=2
O=C(C1CCCN1S(=O)(=O)c1ccc(F)cc1)N1CCc2ccccc2C1 (centres undefined) | 1
Cc1cc(C)nc(SCC(=O)Nc2nccs2)n1 | 0
CCOC(=O)[C@@]12CCCC3=C1N(CCC3)C(=O)[C@H]2CC(=O)N1CCOCC1 | 1
COC(=O)C1=C(C)N(Cc2ccc(Cl)cc2)C(=S)NC1c1cccc(OC)c1 (centres undefined) | -7
O=[N+]([O-])c1ccccc1/C=C/C1Nc2cccc3cccc(c23)N1 | -2
CCCSc1nnc(NC(=O)CSc2sc3c(O)cc(=O)[nH]c3c2C#N)s1 | 27* | TbREL1 conf=16*
COC(=O)CN(c1cc(Cl)ccc1OC)S(=O)(=O)c1ccc(C)cc1 | 3
Cc1onc(C(=O)N2CCN(C(c3ccc(F)cc3)c3ccc(F)cc3)CC2)c1[N+](=O)[O-] | 4
COc1ccc(C[C@@H]2CN3C(=NC[C@@H]3C)N2C[C@H](C)NC(=O)CCC2CCCCC2)cc1 | 6
C[C@@H]1CNCCN1c1ccc(N2CCS(=O)(=O)CC2)c(C#N)c1 | 7
CC(C)C[C@H](NC1(C(=O)NC2CCCCC2)CCN(C)CC1)C(=O)NCC(c1ccccc1)c1ccccc1 | 17* | TbREL1 conf=18*
O=C(c1ccc(-c2ccccc2Cl)o1)N1CCCCCCC1 | 13* | TbREL1 conf=4
O=S1(=O)c2ccc(N3CC[C@@H](O)C3)cc2O[C@@H]2CCN1C2 | 3
CC(=O)c1cccc(NC(=O)C2(C)Cc3c(-c4cccc(C(N)=O)c4)ccnc3O2)c1 (centres undefined) | 3
CCCCCOc1ccc(C(=O)Nc2ccc(S(=O)(=O)Nc3cc(C)on3)cc2)cc1 | -2
CC(C)C[C@H](NC1(C(=O)NC2CCCCC2)CCOCC1)C(=O)NCC(c1ccccc1)c1ccccc1 | 9
Oc1ccc(-c2nn[nH]n2)c2cccnc12 | 16* | TbREL1 conf=0
O=C(c1ccccc1)c1nnc(-c2ccccc2F)o1 | 2
COC(=O)[C@]12C[C@H](CC(=O)NCc3ccc(C)o3)C(=O)N(CCC3=CCCCC3)C1=C[C@H](C1CCCC1)O[C@@H]2C | -1
CC(C)(C)Sc1ccc(N)nc1 | 39* | TbREL1 conf=5
COc1cc(-n2c(C)nc3cc(C(=O)N4CCCN(C(C)=O)CC4)ccc32)cc(OC)c1OC | 3
CCCCN(C)c1c2c(nc3ncnn13)CCCC2 | 7
SMILES | TbREL1 primary | others
C/C(C=NNC(=O)c1cc(-c2ccc(Cl)cc2)n[nH]1)=C\c1ccccc1 | 7
COc1ccc(Cl)cc1N(CC(=O)N1CCCC1)S(=O)(=O)c1ccc(C)cc1 | 12* | TbREL1 conf=4
COC(=O)[C@]12CCCCC=C1N(Cc1ccc(OC)cc1)C(=O)[C@@H]2CC(=O)N1CCCC1 | 4
O=C1Cc2cc(S(=O)(=O)N3CCN(c4ccc(C(=O)O)cc4)CC3)ccc2N1 | 4
O=C(c1ccccc1)C1CCN(c2ncnc3sccc23)CC1 | -2
O=C(NCCc1ccccc1F)c1cc2ccccn2n1 | 1
COC(=O)[C@]12C[C@H](CC(=O)N3CCN(C(=O)C4CC4)CC3)C(=O)N(Cc3cccc4ccccc34)C1=C[C@H](COCc1ccccc1)O[C@@H]2C | -5
COC(=O)C1=C(C)N(C)C(=NCc2cccc(C(F)(F)F)c2)NC1c1ccccc1C(F)(F)F (centres undefined) | 11
CCC(C)NC(=O)C1CCN(S(=O)(=O)c2ccc3[nH]c(=O)oc3c2)CC1 (centres undefined) | 12* | TbREL1 conf=25*
O=C(Cc1c[nH]c2ccccc12)Nc1ccc(Nc2cccnc2)c(-c2ccc(Cl)c(Cl)c2)c1 | 0
COC(=O)C1=C(C)N(CC(C)C)C(=S)NC1c1cccc(F)c1 (centres undefined) | -5
O=S1(=O)c2c(cccc2N2CCC[C@H]2CO)OCCCN1C1CC1 | 4
O=C(NCc1ccccc1)OCCN1CCN(Cc2ccccc2)CCC1=O | -3
COC(=O)c1ccc(N2C(=O)CC(SCC(=O)Nc3ccc(OC)cc3)C2=O)cc1 (centres undefined) | 13* | TbREL1 conf=3
COC(=O)[C@]12C[C@H](CC(=O)N3CCC(c4ccccc4)CC3)C(=O)N(CCc3ccc(OC)c(OC)c3)C1=C[C@H](COCc1ccccc1)O[C@@H]2C | 6
CNCC/C=C1/c2ccccc2CSc2ccccc21 | 5
CC1CC(C)CN(CCCNS(=O)(=O)c2cc3c(cc2Br)CCN3C(=O)C2CC2)C1 (centres undefined) | 2
Nc1scn[n+]1Cc1cccc2cccnc12 | 2
Cc1cc(C)n(CCC(=O)N/N=C/c2ccccc2O)n1 | 1
CCOc1ccc(-n2c(SCC(=O)Nc3cccc4ccccc34)nnc2-c2ccco2)cc1 | -1
COc1cc(C=Nn2c(-c3ccccc3F)n[nH]c2=S)ccc1OCc1ccccc1 | -5
CCn1c(=Nc2ccc(N3CCOCC3)cc2)ccc2ccccc21 | -1
COc1ccc(-n2c(SCC(=O)Nc3cc(C)c(NC(=O)c4ccccc4)cc3OC)nnc2-c2ccccc2F)cc1 | -3
Oc1ccc(CNc2cccc(F)c2)c2cccnc12 | 11
O=C(c1ccc(Cl)cc1)C1CCN(c2ncnc3sccc23)CC1 | 7
O=C(NCc1cccc(C(F)(F)F)c1)O[C@H]1CC[C@@]23CCCN2C(=O)CCC[C@H]3C1 | -5
Nc1cccc(-c2nc3ccc(N)cc3s2)c1 | -1
Cc1cc(C)nc(N2CCC(C(=O)N(C)CCc3ccccc3)CC2)n1 | 0
